Only some compounds are listed: those with a hit (about 0.51% of all), similar ones and a draw of the others.
FMDV RLuc: Primary qHTS Assay for Foot and Mouth Disease Virus Antivirals against NCGC Sytravon and CBC Compound Libraries: Renilla Luciferase Signal. FMDV replicon cells, Renilla luciferase signal. Potency, µM (top dose mostly 57.5 µM), for inactives: at the top dose activity change, negative = inhibition, most hits filed as inhibitors. 120,000 compounds, 0.32% hits. AID 1745857, 2022; note: nearly all actives have a fitted effect of over 55% in size
FMDV FLuc: Primary qHTS Assay for Foot and Mouth Disease Virus Antivirals against NCGC Sytravon and CBC Compound Libraries: Firefly Luciferase Signal; FMDV antiviral cell assay, firefly luciferase signal; Potency, µM (highest dose often 57.5 µM), inactives show at the highest dose activity change, negative = inhibition, actives largely listed as inhibitors; 120,000 compounds, 0.23% hits; AID 1745856, 2022; note: nearly all actives have a fitted effect of over 60% in size
Starred values were filed as active, the others as inactive; ? = inconclusive; [ ] = remark or other dose. Calls come from the whole dose curve. % is set by controls: 0 for no effect and ±100 for the full control effect; potency is the fitted concentration of half-maximal effect.

SMILES	FMDV RLuc	FMDV FLuc
CCS(=O)(=O)c1ncc(Cl)c(C(=O)N(Cc2ccccc2)Cc2ccco2)n1	-1%	22µM*
CCOC(=O)C(=O)C1=C(N2CCOCC2)/C(=C/c2ccccc2)CC1	5%	37%
Cc1ccc(C)c(-c2csc(Nc3ccc(S(=O)(=O)Nc4nc(C)cc(C)n4)cc3)n2)c1	62%	-20%
CSc1nc2c(c(=O)n(C)c(=O)n2C)n1Cc1cccc2ccccc12	14µM*	16µM*
CN1CCN(c2ccc(C#N)cn2)CC1	15%	0%
Cc1nc2ccccc2c(=O)n1-c1ccc(NC(=O)c2cccc([N+](=O)[O-])c2)cc1	-22%	7%
Cc1ccc(Nc2nc3nonc3nc2Nc2cccc(C(F)(F)F)c2)cc1Cl	2.2µM*	?
CCc1ccccc1Nc1nn2c(=O)c3ccc(C(=O)NCCc4ccccc4)cc3nc2s1	0%	0%
COC(=O)c1ccc(NS(=O)(=O)c2ccc(-n3cccn3)cc2)cc1	46%	5%
CCCCS(=O)(=O)CCSCCO	0%	40%
CCc1cc2c(=O)c(Oc3ccc(I)cc3)c(C(F)(F)F)oc2cc1OC(=O)c1ccc(Br)cc1	12%	6%
Cn1c(=O)c2c(nc(NCCO)n2Cc2cccc(C(F)(F)F)c2)n(C)c1=O	10µM*	?
CCc1ccccc1Nc1nn2c(=O)c3ccc(C(=O)NC(C)c4ccccc4)cc3nc2s1 (stereo not drawn)	?	11µM*
O=S(=O)(c1ccc2oc(Nc3ccc(F)cc3)nc2c1)N1CCCCC1	10%	25%
CCCCc1nc(NCc2ccncc2)c(C#N)c2c1CCCC2	0%	?
COc1ccc(CNCCc2ccc(Cl)cc2)cc1	-27%	7%
CC1CCN(S(=O)(=O)c2ccc(NC(=O)Cn3cnc4c3c(=O)n(C)c(=O)n4C)cc2)CC1	-4%	-5%
O=C(CSc1ccc(N2CCC(C(=O)N3CCCCC3)CC2)nn1)Nc1ccc2c(c1)CCC2	3.2µM*	4µM*
CN(C)c1ccc(CNC(=O)Cn2c(=O)oc3cc(S(=O)(=O)N4CCCCCC4)ccc32)cc1	20µM*	?
Cc1nc(N2CCC(C(=O)Nc3cccc(Br)c3)CC2)c2c(C)c(C)oc2n1	?	18µM*
CCOc1ccc2ccccc2c1C=O	-4%	18%
O=C(c1ccco1)N1CCC(C(=O)N2CCCCC2)CC1	1%	14%
Cc1ccc2c(c1)C(C)(C)C1(/C=C/c3ccccc3F)NC(=O)CN21 (stereo not drawn)	6%	-6%
COc1cc(C(=O)N2CCC(c3nc4ccccc4s3)CC2)cc(OC)c1OC	-28%	?
O=c1c(Cl)c(N2CCN(Cc3nc(-c4ccsc4)no3)CC2)cnn1-c1ccccc1	-24%	-20%
SMILES	FMDV RLuc	FMDV FLuc
CCCc1cc(=O)[nH]c(SC(C)C(=O)NC(=O)NC2CCCCC2)n1 (stereo not drawn)	?	10µM*
COc1ccc(-n2nnnc2C2CCN(S(=O)(=O)c3cc(OC)ccc3OC)CC2)cc1	25µM*	?
O=C(CN1CCN(CC(=O)NC2CCCCC2)CC1)Nc1ccc(Cl)c(C(F)(F)F)c1	-22%	-20%
COc1ccc(NS(=O)(=O)c2ccc3c(c2)OCCCO3)cn1	13%	?
CCN(CC)S(=O)(=O)c1ccc(NC(=O)Cn2nnc(-c3ccc(F)cc3)n2)cc1	14%	3%
Cc1cccc(NC(=O)C(C#N)=C2CCCC2)c1	22%	0%
C(=Nc1ccccc1)c1ccc(-c2cccs2)s1	8.9µM*	?
COc1ccc(C)cc1NS(=O)(=O)c1ccc(-c2cnc(C3CC3)o2)cc1	16µM*	14µM*
O=C(NCc1ccccn1)C1(c2cccc(C(F)(F)F)c2)CCOCC1	-14%	-3%
c1ccc(C2=Nc3ccccc3N=C(c3ccccc3)c3ccccc32)cc1	26%	11%
CC(C)(C)c1ccc(C(=O)Nc2ccc(CCC(=O)O)cc2)cc1	14%	?
Clc1ccc(-n2ncc3c(NC4CCCCCCCCCCC4)ncnc32)cc1	-5%	5%
O=C(CSc1ccc2ccccc2n1)Nc1ccc2c(c1)CCC2	-1%	59%
CC(=O)c1c(C)[nH]c(C(=O)C(C)OC(=O)c2ccc(F)cc2Cl)c1C (stereo not drawn)	8.9µM*	20µM*
Cc1ccccc1-n1c(/C=C/c2c(C)n(C)c3ccccc23)nc2ccccc2c1=O	-12%	2%
Cc1ccc(Nc2nc(C(=O)N3CCC(C(=O)NCc4ccccc4)CC3)cs2)cc1	11%	48%
O=Cc1cc(Cl)c(O)c(Br)c1	-6%	5%
CCCNC(=O)C(C)Sc1nc(CCC)cc(=O)[nH]1 (stereo not drawn)	-4%	2%
COC(=O)c1ccccc1NC(=O)CN1C(=O)CN=C(c2ccccc2Cl)c2cc(Cl)ccc21	-10%	-29%
Cc1ccccc1OCC(O)CN1CCN(c2nccs2)CC1 (stereo not drawn)	-12%	-5%
O=C(O)c1ccc(/C=C/C(=O)c2cc(Cl)ccc2Cl)cc1	?	-27%
Cc1ccccc1CNc1ncnc2ccccc12	?	11µM*
CCN1CCN(c2ncnc3c2cnn3-c2cc(Cl)ccc2C)CC1	-12%	-11%
CCN(Cc1cccs1)C(=O)c1cccc(C#N)c1	-4%[1.06 µM]	6%
O=C(NCc1ccc(-c2nc3ccccc3s2)o1)c1ccc(F)cc1F	-25%	10%
SMILES	FMDV RLuc	FMDV FLuc
CCN(CC)C(C)CN1c2ccccc2Sc2ccccc21 (stereo not drawn)	-1%	17%[11.5 µM]
CC(=O)c1c(C)[nH]c(C(=O)OC(C)c2nc(-c3ccccc3)no2)c1C (stereo not drawn)	28µM*	?
Cc1ccc(S(=O)(=O)N2CCCN(C(=O)c3cncn3-c3ccccc3)CC2)cc1	-11%	-12%
O=C(Nc1ccc(Cl)cc1)Nc1ccc(Cl)c(C(F)(F)F)c1	7.1µM*	?
CCC1=Nc2ccccc2N=C(NC(=O)c2ccc(OC)cc2)C1c1ccc(OC)c(OC)c1 (stereo not drawn)	137%	47%
CCc1cc2c(=O)c(Oc3ccc(F)cc3)c(C(F)(F)F)oc2cc1OC(C)=O	10µM*	14µM*
COc1ccc(NC(=O)c2ccc3c(c2)NC(=O)CS3)cn1	0%	68%
O=c1c2cnc(N3CCc4ccccc4C3)nc2ccn1-c1ccccc1	?	25µM*
COCCOc1ccc(C(=O)/C=C/c2cc(OC)c(OC)c(OC)c2)cc1	28µM*	?
CC(C)Cn1c(-c2ccc(F)cc2)cnc1SC(C)C(=O)NC(N)=O (stereo not drawn)	-3%	15%
O=C(O)c1cc(NCc2ccccc2OCc2ccccc2)ccc1N1CCOCC1	35%	6%
Cc1cc(=O)oc2cc(OC/C(=N\O)c3ccc(Cl)cc3)c(Cl)cc12	-5%	6%
CC1OC(OC2CCC3(C=O)[C@H]4CCC5(C)C(C6=CC(=O)OC6)CCC5(O)[C@@H]4CCC3(O)C2)CC(O)C1O (stereo partly drawn)	0.28µM*	?
CC1=C(C#N)C(c2ccccc2C)C(C#N)=C(C)N1	-4%	-18%
Cc1cc(N2CCCCC2)nc(Nc2ccc(NC(=O)Cc3ccccc3)cc2)n1	13µM*	14µM*
O=C(Nc1ccc(Oc2ccccc2)cc1)c1cccc(CN2CCCC2=O)c1	7.9µM*	?
